Measurements taken from the supplement of paper PMC13380429.
Unmarked numbers belong to inactive results.

Tested on: Vero E6 infected with SARS-CoV-2
Assay: inhibition of SARS-CoV-2 cytopathic effect; higher = more antiviral protection, active = above 15
Settings: 48 h

Row | Compound | inhibition of SARS-CoV-2 cytopathic effect (1 nM) [%] | inhibition of SARS-CoV-2 cytopathic effect (8.33 nM) [%] | inhibition of SARS-CoV-2 cytopathic effect (100 nM) [%] | inhibition of SARS-CoV-2 cytopathic effect (833.33 nM) [%] | inhibition of SARS-CoV-2 cytopathic effect (10000 nM)
1 | CC(C)(C)c1ccc(S(=O)(=O)NCc2ccc(C(=O)Nc3cccnc3)cc2)cc1 | 1.28 | 0.01 | -0.96 | -2.95 | -10.9%
2 | Cc1cc(-c2nc(-c3ccc(OC(F)(F)F)cc3)no2)nn1Cc1ccnc(N2CCN(C3CC3)CC2)c1 | 0.33 | -2.02 | -12.6 | 0.7 | -8.83%
3 | CN1[C@@H]2CC[C@H]1C[C@@H](OC1c3ccccc3CCc3ccccc31)C2 [deptropine] | 0.19 | 0.38 | 1.32 | -0.87 | 12.7%
4 | O=C(O)Cc1cccc2c(=O)cc(-c3ccccc3)oc12 [mitoflaxone] | 1.27 | 0.65 | 1.42 | 1.5 | 0.08%
5 | Nc1nccc2c1ncn2C1C=C(CO)C(O)C1O (stereo not given) [3-deazaneplanocin-A] | 0.46 | 1.89 | 3.16 | 5.38 | -3.44%
6 | N#CCNC(=O)c1ccc(-c2ccnc(Nc3ccc(N4CCOCC4)cc3)n2)cc1 | -0.49 | -0.77 | -0.33 | -4.04 | -6.6%
7 | C=C(c1ccc(C(=O)O)cc1)c1cc2c(cc1C)C(C)(C)CCC2(C)C [bexarotene] | -0.21 | -0.07 | 0.42 | 0.85 | 0.03%
8 | Oc1ncnc2[nH]ncc12 [allopurinol] | -15.3 | -12.3 | -11.2 | -10.9 | -7.04%
9 | CSc1ccc2c(c1)[C@H](N1CCN(C)CC1)Cc1ccccc1S2 (racemic) [metitepine] | 0.91 | 0.58 | -0.78 | -2.3 | 16.2% (active)
10 | Cn1ccnc1S [methimazole] | 0.07 | 2.09 | 0.26 | 0.56 | 0.22%
11 | O=C1c2cc(Cl)ccc2OC2CCON12 (stereo not given) [seclazone] | -0.24 | 1.68 | 1.79 | 0.75 | 1.99%
12 | Cc1ncc(-c2ccnc(Nc3ccc(S(C)(=O)=O)cc3)n2)n1C(C)C | 0.38 | -1.83 | -1.95 | 6.02 | -2.7%
13 | NC(=O)c1ccc(F)c2c1C[C@@H](N(C1CCC1)C1CCC1)CO2 [robalzotan] | -1.71 | 2.76 | 1.8 | 0.98 | 3.7%
14 | CCN(CC)CC1CCN(c2ncc3ncnc(Nc4ccc(F)c(Cl)c4)c3n2)CC1 | 1.37 | 1.44 | -3 | -7.12 | 21.6% (active)
15 | COc1ccnc2[nH]cc(C(=O)C(=O)N3CCN(C(=O)c4ccccc4)C[C@H]3C)c12 | 1.91 | -1.88 | -0.3 | 0.28 | 1.74%
16 | O=C(O)/C=C(/CC(=O)O)C(=O)O [cis-aconitic-acid] | 0.99 | 0.49 | -3.45 | -2.25 | 0.81%
17 | Cc1nnc2ccc(-c3cccc(C(F)(F)F)c3)nn12 | -0.37 | 3.68 | 2.78 | 1.93 | 2.16%
18 | CCCCC#Cc1nc(NC)c2ncn([C@@H]3O[C@H](CO)[C@@H](O)[C@H]3O)c2n1 | -0.9 | -1.35 | 0.37 | -1.59 | -0.62%
19 | Nc1ncn([C@@H]2O[C@H](CO)[C@@H](O)[C@H]2O)c(=O)n1 [azacitidine] | -3.6 | 0.66 | 0.98 | -0.22 | 0.95%
